Structures are written as SMILES. Records with an inconclusive call do not appear. Where a call stands in place of a potency, no number is given. Calls of active or inactive are those of the source. The call rests on the fitted dose curve; in most records, active means well fitted activation curve with a large enough effect; inconclusive means small, poorly fitted or top-dose-only effect; inactive means flat fitted curve, though single readings scatter.

The experiment in a line: qHTS for Inhibitors of Cell Surface uPA Generation: FP59 Counterscreen for Cherry-picked Compounds. The settings on record: FP59 anthrax toxin cytotoxicity counterscreen, cells; series mostly up to 115 µM. A general note: In qHTS, concentration-response curves come from the screen itself.
As for `O=C(CN(c1ccccc1F)S(=O)(=O)c1ccccc1)Nc1ccc2c(c1)OCCO2`, the Potency entry is “inactive”.

For the compound `CCCc1nc2c(=O)n(C)c(=O)[nH]c2n1CCC`, the Potency entry is “inactive”.

Regarding `O=C(Cn1cnc2c(OCc3ccccc3)ncnc21)NCCCN1CCCC1=O`, the Potency result is “inactive”.

As for `CCCC1=NN(C(=O)Cc2ccc(OC)cc2)C(O)(C(F)(F)F)C1` (stereo not drawn), the Potency entry was “inactive”.

For the compound `O=C(COc1cccc2ccccc12)NNC(=O)c1cnccn1`, the Potency result was “inactive”.

Consider `O=C(NCC1CCCO1)c1ccc(NC(=O)c2ccc([N+](=O)[O-])cc2)cc1` (stereo not drawn), for which the Potency result is “inactive”.

With `CC(=O)n1cc(/C=N/NC(=O)c2ccc([N+](=O)[O-])cc2)c2ccccc21`, the Potency result was “inactive”.

As to `CCCCCOC(=O)Nc1nnc(CCCCC)s1`, the Potency entry is “inactive”.

On to `COc1ccc(CCN=c2c([N+](=O)[O-])nn(-c3cccc(C)c3)n2O)cc1OC`, for which the Potency entry was “inactive”.

Regarding `Cc1cc(-c2ccccc2)nc(N/N=C/c2ccc(N(C)C)cc2)n1`, the Potency entry was “inactive”.

Turning to `Nc1nc2ccc(Br)cc2o1`, the Potency result was “inactive”.

Consider `Brc1ccsc1/C=N/Nc1ccccc1`, for which the Potency entry was “inactive”.

For `O=C(COc1cc2oc(=O)cc(-c3ccccc3)c2cc1Cl)NC(Cc1c[nH]c2ccc(O)cc12)C(=O)O` (stereo not drawn), the Potency entry is “inactive”.

Consider `COc1ccc(NC(=O)/C(N=Nc2cc(S(=O)(=O)Nc3ccc(OC)cc3)ccc2OC)=C(\C)O)cc1`, for which the Potency entry was “inactive”.

Regarding `O=C(COC(=O)/C=C/c1cccc(F)c1)Nc1ccccc1`, the Potency result is “inactive”.

With `CCOC(=O)C1(CC2CCCCO2)CCN(Cc2nccn2-c2cccc(C)c2)CC1` (stereo not drawn), the Potency entry is “inactive”.

Take `CN(CCC#N)C(=S)Nc1ccc(Oc2ccccc2)cc1`: the Potency result is “inactive”.

Consider `COc1ccc(-c2sc3ccccc3c2C#CCO)cc1`, for which the Potency result was “inactive”.

Values taken from PubChem BioAssay AID720517 (National Center for Advancing Translational Sciences (NCATS), 2013).
